# Data from the supplement of paper PMC12024529.
# Values joined by “and” are separate entries in the source; they are usually repeats but may differ in a detail not shown here. Equal entries are not always repeated.
# Test system: HEK293 WT BDD-FVIII-Gluc
# Test: secreted FVIII-Gluc luciferase Z-score vs DMSO control; higher = more FVIII-Gluc secretion
# Settings: 5 µM
# Procedure: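 Natural plant-compound library (480 compounds, ST catalogue IDs) screened on HEK293 cells stably expressing WT BDD-FVIII-Gaussia luciferase fusion at 5 µM. Secreted Gluc activity in the medium is given as a Z-score relative to DMSO controls.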
row,SMILES,secreted FVIII-Gluc luciferase Z-score
1,C[C@H](CCC(=O)O)[C@H]1CC[C@H]2[C@@H]3C(=O)C[C@@H]4CC(=O)CC[C@]4(C)[C@H]3CC(=O)[C@]12C,0.818
2,O=C1C[C@@H]2[C@@H](CO)[C@H](O)C[C@@H]2O1,0.258
3,CC1=CCC2(C)CCC(O)(C(C)C)C2C(OC(=O)c2ccc(O)cc2)C1 (stereo not given),0.752
4,C/C=C(\C)C(=O)OC1CC2(C)OC2C(OC(C)=O)C2(C)CCC(O)(C(C)C)C12 (stereo not given),-0.754
5,Oc1ccc(/C=C/c2cc(O)cc(O)c2)cc1,0.294
6,NCC1OC(OC2C(CO)OC(OC3C(O)C(N)CC(N)C3OC3OC(CO)C(O)CC3N)C2O)C(N)C(O)C1OC1OC(CO)C(O)C(O)C1O (stereo not given),1.54
7,COC(=O)C1(O)CC(O)C(NC(C)=O)C(C(O)C(O)CO)O1 (stereo not given),0.68
8,C[C@H]1[C@H](C)CC[C@]2(C(=O)O)CC[C@]3(C)C(=CC[C@@H]4[C@@]5(C)CC[C@H](O)C(C)(C)[C@@H]5CC[C@]43C)[C@H]12,0.136
9,CC1=CC(=O)C2CC1C2(C)C (stereo not given),0.115
10,OCC1OC(n2cnc3cncnc32)C(O)C1O (stereo not given),-0.247
11,COc1c(C)c2c(c(O)c1C/C=C(\C)CCC(=O)O)C(=O)OC2,-4.24
12,CC/C=C\C[C@H]1C(=O)CC[C@@H]1CC(=O)O,0.253
13,COc1ccc2c(=O)cc(-c3ccccc3)oc2c1O,0.609
14,C[C@@H]1C(=O)O[C@H]2[C@@H](O)[C@@]34[C@H]5CC(C(C)(C)C)[C@]36[C@@H](OC(=O)[C@@H]6O)O[C@@]4(C(=O)O5)[C@@]12O (stereo not given in full),0.119
15,CC(C)=CCc1c(O)cc(O)c2c1O[C@H](c1ccccc1)CC2=O,-0.692
16,CC[C@@H]1[C@H]2CCCCN3[C@H]2[C@H](C[C@H]3[C@@H]2C[C@H](C)C(=O)O2)[C@@H]2[C@H]1OC(=O)[C@H]2C,-0.0302
17,COc1ccc2oc(-c3cccc(OC)c3OC)cc(=O)c2c1,0.436
18,O=C(N[C@H](CO)[C@H](O)c1ccc([N+](=O)[O-])cc1)C(Cl)Cl,0.907
19,COc1cc2nc(N3CCN(C(=O)c4ccco4)CC3)nc(N)c2cc1OC,0.161
20,Cc1cc(=O)cc2oc3cc(N)c(-c4c(C)cc(O)cc4O)c(C)c3nc1-2,-0.31

row,SMILES,secreted FVIII-Gluc luciferase Z-score
1,Nc1nc2c(ncn2[C@@H]2O[C@H](CO)[C@@H](O)[C@H]2O)c(=O)[nH]1,1.04
2,O=C(CCc1ccc(O)cc1)c1c(O)cc(O)cc1O[C@@H]1O[C@H](CO)[C@@H](O)[C@H](O)[C@H]1O,0.224 and 0.244
3,C=C1CCC2C(C)(CO)C(O)CCC2(C)C1C/C=C1\C(=O)OCC1O (stereo not given),-1.01
4,COc1ccc2c(=O)cc(-c3ccc(O)cc3)oc2c1,0.228
5,COc1ccccc1-c1oc2ccccc2c(=O)c1OC,1.49
6,CC1(C)CC[C@]2(C(=O)O)CC[C@]3(C)C(=CC[C@@H]4[C@@]5(C)CC[C@H](O)C(C)(C)[C@@H]5CC[C@]43C)[C@@H]2C1,0.157
7,CC(C=CC1=C(C)CCCC1(C)C)=CC=CC(C)=CCO,0.89
8,COc1ccccc1-c1cc(=O)c2cc(O)ccc2o1,0.281
9,CCc1cn(C2CC(O)C(CO)O2)c(=O)[nH]c1=O (stereo not given),-0.382
10,N[C@@H](Cc1c[nH]c2ccc(O)cc12)C(=O)O,0.43
11,CC(C)[C@@H]1CC[C@@H](C)C[C@H]1OC(=O)[C@@H](C)O,-0.146
12,O=C(O)/C=C/c1ccc(O)c(O)c1,-0.126
13,O=c1c(O)c(-c2ccccc2)oc2cc(O)cc(O)c12,0.586
14,Cc1ncc(CO)c(C=O)c1O,1.01
15,CCOC(=O)C1=C[C@]2(CC)CCCN3CCc4c(n1c1ccccc41)[C@@H]32,0.132
16,O=c1ccn(C2OC(COP(=O)(O)O)C(O)C2O)c(=O)[nH]1 (stereo not given),0.638
17,COc1cc2c(cc1OC)C(=O)Cc1ccc3c(c1CN(C)CC2)OCO3,0.000104
18,O=c1c(O)c(-c2ccc(O)c(O)c2)oc2c(O[C@@H]3O[C@H](CO)[C@@H](O)[C@H](O)[C@H]3O)c(O)cc(O)c12,1.19
19,COc1cc2oc(-c3ccccc3)cc(=O)c2cc1O,0.564
20,COc1cc(=O)n(C)c2c(OCC(O)C(C)(C)O)cccc12 (stereo not given),-1.05
